Holding throughout (assay): DAPPL (digital affinity profiling via proximity ligation, sequencing); 10 mM Tris-HCl pH 7.5, 50 mM NaCl, 1 mM DTT, 4% glycerol, room temperature, 30 min; GST-TFs on glutathione beads, 16-mer random dsDNA library, 0.1% formaldehyde crosslink after washing; high values mean tight binding
For one experiment, the target named is T1, FEV (Homo sapiens, UniProt Q99581 1-238).
T1 sequence: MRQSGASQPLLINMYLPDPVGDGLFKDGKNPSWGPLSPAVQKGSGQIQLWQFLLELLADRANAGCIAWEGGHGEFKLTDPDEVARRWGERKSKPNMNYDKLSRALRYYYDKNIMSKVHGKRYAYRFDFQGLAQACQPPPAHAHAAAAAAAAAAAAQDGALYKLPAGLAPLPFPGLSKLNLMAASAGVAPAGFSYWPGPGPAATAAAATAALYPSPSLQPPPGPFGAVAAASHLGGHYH
The settings on record: protein: recombinant; tags: N-terminal GST; dsDNA, one strand shown. The gist of the method: (§1)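 Yeast served to express human transcription factors as GST fusions, which were then captured on glutathione beads and labelled with DNA barcodes. Pooled with a tag-only sample, they were incubated with 200 nmole of a 16-mer random double-stranded DNA library for 30 min at room temperature in Tris/NaCl/DTT/glycerol buffer, washed, crosslinked with 0.1% formaldehyde, ligated by proximity, amplified by PCR and sequenced. Dividing each hexamer's read frequency for a factor by its frequency for the tag-only sample gives the binding signal.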

Another experiment has as its target ETV5 (Homo sapiens, UniProt P41161 1-510). The settings on record: protein: recombinant; tags: N-terminal GST; dsDNA, one strand shown. The gist of the method: as §1
Another experiment deals with HSF1 (Homo sapiens, UniProt Q00613 1-529). The settings on record: protein: recombinant; tags: N-terminal GST; chain copies: 3; dsDNA, one strand shown. The gist of the method:
as §1

A further experiment has as its target T2, SPIC (Homo sapiens, UniProt Q8N5J4 1-248).
T2 sequence: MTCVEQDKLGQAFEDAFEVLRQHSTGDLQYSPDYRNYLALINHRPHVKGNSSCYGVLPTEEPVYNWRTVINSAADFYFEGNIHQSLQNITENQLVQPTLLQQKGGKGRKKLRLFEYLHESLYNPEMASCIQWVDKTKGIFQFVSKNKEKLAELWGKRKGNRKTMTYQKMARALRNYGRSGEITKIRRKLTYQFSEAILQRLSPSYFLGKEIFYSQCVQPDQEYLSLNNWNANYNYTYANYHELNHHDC
The settings on record: protein: recombinant; tags: N-terminal GST; dsDNA, one strand shown. The gist of the method: as §1

The target in the next experiment is ELF4 (Homo sapiens, UniProt Q99607 1-663). The settings on record: protein: recombinant; tags: N-terminal GST; dsDNA, one strand shown. In a few lines:
as §1

Another experiment has as its target T3, ELK4 (Homo sapiens, UniProt P28324-2 1-405).
T3 sequence: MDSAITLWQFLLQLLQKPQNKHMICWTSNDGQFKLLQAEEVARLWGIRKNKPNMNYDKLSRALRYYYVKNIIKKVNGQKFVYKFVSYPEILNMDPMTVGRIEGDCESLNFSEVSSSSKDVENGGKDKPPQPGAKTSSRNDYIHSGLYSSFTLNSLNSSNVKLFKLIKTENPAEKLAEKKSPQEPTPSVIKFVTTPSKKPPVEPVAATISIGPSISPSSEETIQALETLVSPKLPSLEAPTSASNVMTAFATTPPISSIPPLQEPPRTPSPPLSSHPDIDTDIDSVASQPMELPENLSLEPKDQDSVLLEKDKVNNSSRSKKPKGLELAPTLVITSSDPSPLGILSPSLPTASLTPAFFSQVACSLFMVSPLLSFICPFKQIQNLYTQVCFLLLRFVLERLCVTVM
The settings on record: protein: recombinant; tags: N-terminal GST; dsDNA, one strand shown. In a few lines: as §1

In another experiment the target is T4, ETV2 (Homo sapiens, UniProt O00321 1-342).
T4 sequence: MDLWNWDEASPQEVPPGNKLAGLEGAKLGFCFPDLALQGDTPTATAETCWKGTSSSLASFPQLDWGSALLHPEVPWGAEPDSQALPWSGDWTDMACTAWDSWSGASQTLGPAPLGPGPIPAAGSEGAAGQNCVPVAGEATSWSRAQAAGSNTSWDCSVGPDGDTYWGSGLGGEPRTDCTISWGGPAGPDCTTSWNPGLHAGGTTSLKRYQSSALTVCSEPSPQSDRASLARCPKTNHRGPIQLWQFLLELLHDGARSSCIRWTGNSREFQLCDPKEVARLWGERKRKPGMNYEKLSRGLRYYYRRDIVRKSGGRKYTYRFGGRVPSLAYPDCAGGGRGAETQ
Particulars: protein: recombinant; tags: N-terminal GST; dsDNA, one strand shown. The gist of the method:
as §1

The target of another experiment is T5, ELF3 (Homo sapiens, UniProt P78545 1-371).
T5 sequence: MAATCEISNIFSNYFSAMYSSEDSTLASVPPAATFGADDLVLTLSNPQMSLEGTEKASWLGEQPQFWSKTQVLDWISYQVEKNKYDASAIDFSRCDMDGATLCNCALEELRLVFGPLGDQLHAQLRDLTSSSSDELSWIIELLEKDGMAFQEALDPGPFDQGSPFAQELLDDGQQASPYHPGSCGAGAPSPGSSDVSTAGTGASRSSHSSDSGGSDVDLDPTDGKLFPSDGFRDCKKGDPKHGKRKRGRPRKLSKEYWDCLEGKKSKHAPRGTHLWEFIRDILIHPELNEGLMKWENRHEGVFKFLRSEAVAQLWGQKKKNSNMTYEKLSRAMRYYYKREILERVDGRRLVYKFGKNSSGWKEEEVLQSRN
The settings on record: protein: recombinant; tags: N-terminal GST; dsDNA, one strand shown. The gist of the method:
as §1

Another experiment has as its target CRX (Homo sapiens, UniProt O43186 1-299). Particulars: protein: recombinant; tags: N-terminal GST; dsDNA, one strand shown. In a few lines:
as §1

In a further experiment the target is ETV1 (Homo sapiens, UniProt P50549 1-477). The settings on record: protein: recombinant; tags: N-terminal GST; dsDNA, one strand shown. The gist of the method: as §1
Chain of ETV1 (P50549 whole entry): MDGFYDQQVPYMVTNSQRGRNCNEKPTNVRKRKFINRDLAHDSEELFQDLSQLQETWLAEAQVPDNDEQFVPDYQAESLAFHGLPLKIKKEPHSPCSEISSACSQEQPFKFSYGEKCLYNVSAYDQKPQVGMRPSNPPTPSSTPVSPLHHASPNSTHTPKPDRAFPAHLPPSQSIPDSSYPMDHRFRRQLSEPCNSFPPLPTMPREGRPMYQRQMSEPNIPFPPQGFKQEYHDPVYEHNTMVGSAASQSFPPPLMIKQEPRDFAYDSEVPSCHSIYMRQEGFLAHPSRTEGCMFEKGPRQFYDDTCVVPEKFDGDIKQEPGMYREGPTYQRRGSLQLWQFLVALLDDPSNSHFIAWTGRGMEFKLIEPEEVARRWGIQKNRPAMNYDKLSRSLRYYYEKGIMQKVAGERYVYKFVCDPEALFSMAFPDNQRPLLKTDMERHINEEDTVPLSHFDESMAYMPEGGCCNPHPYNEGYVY
The target of another experiment is T6, ERF (Homo sapiens, UniProt P50548 1-548).
T6 sequence: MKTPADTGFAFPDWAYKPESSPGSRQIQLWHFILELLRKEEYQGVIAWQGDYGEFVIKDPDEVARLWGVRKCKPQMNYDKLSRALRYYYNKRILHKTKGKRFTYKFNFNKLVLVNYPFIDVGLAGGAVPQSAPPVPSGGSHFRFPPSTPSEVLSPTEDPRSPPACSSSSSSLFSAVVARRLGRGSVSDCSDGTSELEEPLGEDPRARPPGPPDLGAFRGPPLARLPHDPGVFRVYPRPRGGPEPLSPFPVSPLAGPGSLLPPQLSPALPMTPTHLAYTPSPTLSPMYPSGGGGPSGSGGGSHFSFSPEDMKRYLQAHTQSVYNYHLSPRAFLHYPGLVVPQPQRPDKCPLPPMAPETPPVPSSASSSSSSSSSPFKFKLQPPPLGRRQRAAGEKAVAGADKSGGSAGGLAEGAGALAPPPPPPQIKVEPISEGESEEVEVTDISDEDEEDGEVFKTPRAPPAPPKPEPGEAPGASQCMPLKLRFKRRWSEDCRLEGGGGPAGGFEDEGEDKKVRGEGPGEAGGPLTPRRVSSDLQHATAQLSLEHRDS
The settings on record: protein: recombinant; tags: N-terminal GST; dsDNA, one strand shown. The gist of the method: as §1

Another experiment addresses T7, ETV3L (Homo sapiens, UniProt Q6ZN32 1-361).
T7 sequence: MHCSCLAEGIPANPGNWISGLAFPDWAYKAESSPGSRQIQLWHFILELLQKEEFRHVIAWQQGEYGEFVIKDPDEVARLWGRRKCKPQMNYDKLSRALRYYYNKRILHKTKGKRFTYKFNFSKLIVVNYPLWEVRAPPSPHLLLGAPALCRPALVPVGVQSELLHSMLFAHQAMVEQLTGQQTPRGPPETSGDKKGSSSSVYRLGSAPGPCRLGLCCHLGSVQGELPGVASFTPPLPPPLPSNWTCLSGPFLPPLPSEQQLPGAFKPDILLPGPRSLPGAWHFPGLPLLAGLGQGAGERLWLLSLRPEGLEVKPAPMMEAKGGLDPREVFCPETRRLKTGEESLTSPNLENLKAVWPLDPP
Particulars: protein: recombinant; tags: N-terminal GST; dsDNA, one strand shown. The gist of the method:
as §1

A further experiment addresses T8, ETS2 (Homo sapiens, UniProt P15036 1-469).
T8 sequence: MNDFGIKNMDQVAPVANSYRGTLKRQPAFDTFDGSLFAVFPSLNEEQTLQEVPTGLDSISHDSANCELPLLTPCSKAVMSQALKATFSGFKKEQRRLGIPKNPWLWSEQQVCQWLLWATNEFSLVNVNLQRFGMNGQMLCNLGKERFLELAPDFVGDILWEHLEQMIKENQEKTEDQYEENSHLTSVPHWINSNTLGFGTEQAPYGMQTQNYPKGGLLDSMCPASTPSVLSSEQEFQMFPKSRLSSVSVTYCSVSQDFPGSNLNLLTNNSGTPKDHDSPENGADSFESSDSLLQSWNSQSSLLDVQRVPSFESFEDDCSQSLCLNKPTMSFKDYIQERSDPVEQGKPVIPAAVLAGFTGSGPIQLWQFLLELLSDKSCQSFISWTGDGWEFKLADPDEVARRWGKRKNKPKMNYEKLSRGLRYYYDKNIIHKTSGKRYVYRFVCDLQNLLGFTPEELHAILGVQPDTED
Particulars: protein: recombinant; tags: N-terminal GST; dsDNA, one strand shown. In a few lines:
as §1

The next experiment deals with T9, SPDEF (Homo sapiens, UniProt O95238 1-335).
T9 sequence: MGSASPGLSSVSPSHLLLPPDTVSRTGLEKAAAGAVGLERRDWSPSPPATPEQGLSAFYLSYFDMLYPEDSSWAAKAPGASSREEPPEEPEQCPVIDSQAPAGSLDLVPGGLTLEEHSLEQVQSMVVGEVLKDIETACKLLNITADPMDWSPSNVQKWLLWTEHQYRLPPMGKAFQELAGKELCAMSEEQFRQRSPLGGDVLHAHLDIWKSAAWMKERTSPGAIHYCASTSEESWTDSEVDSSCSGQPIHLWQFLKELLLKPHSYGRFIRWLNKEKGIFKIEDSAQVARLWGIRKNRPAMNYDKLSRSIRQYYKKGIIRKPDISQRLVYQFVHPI
The settings on record: protein: recombinant; tags: N-terminal GST; dsDNA, one strand shown. The gist of the method: as §1

The target in the next experiment is T10, ETV7 (Homo sapiens, UniProt Q9Y603 1-341).
T10 sequence: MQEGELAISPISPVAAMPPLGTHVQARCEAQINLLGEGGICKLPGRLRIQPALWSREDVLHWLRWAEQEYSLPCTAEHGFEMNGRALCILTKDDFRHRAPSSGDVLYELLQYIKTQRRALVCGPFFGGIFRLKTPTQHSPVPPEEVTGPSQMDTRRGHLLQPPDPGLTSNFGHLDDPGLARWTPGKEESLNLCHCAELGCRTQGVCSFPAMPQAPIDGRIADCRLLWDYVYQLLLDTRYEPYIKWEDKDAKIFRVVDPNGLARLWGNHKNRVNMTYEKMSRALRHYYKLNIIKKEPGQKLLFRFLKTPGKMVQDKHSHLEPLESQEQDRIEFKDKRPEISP
The settings on record: protein: recombinant; tags: N-terminal GST; dsDNA, one strand shown. The gist of the method: as §1

In the next experiment the target is T11, ELF5 (Homo sapiens, UniProt Q9UKW6-2 1-255).
T11 sequence: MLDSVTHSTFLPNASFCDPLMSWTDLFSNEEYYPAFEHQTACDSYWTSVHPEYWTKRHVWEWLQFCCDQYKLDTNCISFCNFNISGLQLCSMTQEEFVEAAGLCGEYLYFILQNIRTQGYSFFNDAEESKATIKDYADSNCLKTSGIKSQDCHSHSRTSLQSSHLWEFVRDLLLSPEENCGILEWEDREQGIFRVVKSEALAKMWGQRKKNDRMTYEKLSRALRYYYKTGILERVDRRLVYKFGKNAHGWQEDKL
Particulars: protein: recombinant; tags: N-terminal GST; dsDNA, one strand shown. The gist of the method: as §1

In the next experiment the target is T12, ETV3 (Homo sapiens, UniProt P41162-2 1-143).
T12 sequence: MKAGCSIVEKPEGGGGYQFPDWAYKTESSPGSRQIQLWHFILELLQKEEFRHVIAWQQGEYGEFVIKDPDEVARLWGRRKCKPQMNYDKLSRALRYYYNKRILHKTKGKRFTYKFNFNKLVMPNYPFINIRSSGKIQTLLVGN
The settings on record: protein: recombinant; tags: N-terminal GST; dsDNA, one strand shown. The gist of the method:
as §1

The target of the next experiment is ETV6 (Homo sapiens, UniProt P41212 1-452). The settings on record: protein: recombinant; tags: N-terminal GST; dsDNA, one strand shown. The gist of the method: as §1
Chain of ETV6 (P41212 whole entry): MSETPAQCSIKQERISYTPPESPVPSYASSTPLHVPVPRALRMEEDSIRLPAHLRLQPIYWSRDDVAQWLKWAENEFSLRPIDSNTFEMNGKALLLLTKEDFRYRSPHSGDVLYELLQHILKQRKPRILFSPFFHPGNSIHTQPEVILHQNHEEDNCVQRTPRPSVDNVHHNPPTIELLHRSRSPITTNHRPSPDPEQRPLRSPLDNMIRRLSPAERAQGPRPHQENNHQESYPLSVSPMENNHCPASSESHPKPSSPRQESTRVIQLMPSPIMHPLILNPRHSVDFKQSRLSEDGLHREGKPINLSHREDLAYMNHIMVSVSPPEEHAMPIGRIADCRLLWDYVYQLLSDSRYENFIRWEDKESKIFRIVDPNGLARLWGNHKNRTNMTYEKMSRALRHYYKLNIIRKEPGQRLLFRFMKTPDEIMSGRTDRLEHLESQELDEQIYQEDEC

Chain of ETV5 (P41161 whole entry): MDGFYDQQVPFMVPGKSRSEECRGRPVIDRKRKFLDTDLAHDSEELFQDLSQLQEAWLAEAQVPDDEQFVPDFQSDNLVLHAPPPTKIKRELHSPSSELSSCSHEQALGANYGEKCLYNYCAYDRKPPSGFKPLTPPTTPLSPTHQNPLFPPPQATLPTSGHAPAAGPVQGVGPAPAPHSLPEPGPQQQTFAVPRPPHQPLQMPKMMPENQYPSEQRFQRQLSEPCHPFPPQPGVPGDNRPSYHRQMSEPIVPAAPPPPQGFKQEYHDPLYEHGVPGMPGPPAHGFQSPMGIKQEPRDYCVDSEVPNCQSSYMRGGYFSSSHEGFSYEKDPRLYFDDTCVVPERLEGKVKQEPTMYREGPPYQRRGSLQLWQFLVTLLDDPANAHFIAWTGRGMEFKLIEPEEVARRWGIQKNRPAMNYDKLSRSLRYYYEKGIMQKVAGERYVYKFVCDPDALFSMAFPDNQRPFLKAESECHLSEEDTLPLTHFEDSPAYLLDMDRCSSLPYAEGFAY
Chain of CRX (O43186 whole entry): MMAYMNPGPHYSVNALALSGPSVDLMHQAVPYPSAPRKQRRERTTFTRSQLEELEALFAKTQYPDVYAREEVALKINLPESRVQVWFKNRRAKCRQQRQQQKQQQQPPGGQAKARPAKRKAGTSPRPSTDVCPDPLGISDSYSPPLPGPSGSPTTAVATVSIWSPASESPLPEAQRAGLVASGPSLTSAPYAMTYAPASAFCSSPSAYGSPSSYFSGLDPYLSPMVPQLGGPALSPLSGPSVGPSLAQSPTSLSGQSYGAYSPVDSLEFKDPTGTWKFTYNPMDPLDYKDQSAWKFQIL
Chain of HSF1 (Q00613 whole entry): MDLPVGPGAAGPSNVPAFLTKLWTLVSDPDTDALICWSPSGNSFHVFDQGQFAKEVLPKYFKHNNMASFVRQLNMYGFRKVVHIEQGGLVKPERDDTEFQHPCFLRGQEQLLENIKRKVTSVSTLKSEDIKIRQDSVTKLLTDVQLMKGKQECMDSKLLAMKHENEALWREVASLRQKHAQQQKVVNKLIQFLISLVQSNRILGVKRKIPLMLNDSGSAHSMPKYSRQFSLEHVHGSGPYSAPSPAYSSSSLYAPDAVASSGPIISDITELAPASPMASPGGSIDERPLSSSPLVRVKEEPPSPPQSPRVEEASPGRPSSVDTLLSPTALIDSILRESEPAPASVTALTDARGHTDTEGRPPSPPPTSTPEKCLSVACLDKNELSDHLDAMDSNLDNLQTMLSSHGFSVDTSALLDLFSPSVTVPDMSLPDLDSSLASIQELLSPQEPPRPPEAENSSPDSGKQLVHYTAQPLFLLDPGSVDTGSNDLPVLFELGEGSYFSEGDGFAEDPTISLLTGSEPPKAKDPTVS
Chain of ELF4 (Q99607 whole entry): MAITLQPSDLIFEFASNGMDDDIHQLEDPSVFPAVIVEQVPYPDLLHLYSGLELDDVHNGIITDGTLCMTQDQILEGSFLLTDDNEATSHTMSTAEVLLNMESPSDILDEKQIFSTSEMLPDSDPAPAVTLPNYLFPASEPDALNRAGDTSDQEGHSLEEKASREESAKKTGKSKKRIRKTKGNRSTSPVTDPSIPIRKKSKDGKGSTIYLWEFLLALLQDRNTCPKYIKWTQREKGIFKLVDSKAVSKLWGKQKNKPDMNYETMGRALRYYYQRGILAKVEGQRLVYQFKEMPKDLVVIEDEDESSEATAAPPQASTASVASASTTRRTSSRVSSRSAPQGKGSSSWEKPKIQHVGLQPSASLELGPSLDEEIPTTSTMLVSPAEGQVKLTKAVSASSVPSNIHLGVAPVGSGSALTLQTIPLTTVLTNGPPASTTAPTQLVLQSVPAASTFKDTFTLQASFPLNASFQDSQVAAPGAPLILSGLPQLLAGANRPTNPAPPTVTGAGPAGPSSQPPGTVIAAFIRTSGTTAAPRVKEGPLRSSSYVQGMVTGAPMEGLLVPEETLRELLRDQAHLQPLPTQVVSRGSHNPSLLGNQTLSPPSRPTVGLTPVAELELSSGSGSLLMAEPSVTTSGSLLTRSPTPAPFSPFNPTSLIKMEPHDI

On to ACCGAT, for which the binding signal with FEV is 1.06 fold enrichment (6-mer frequency, TF over GST control); in the experiment with ETV5, 1.08 fold enrichment (6-mer frequency, TF over GST control); with HSF1, 1.14 fold enrichment (6-mer frequency, TF over GST control); in the experiment with SPIC it was 1.33 fold enrichment (6-mer frequency, TF over GST control); in the experiment with ELF4 it was 1.24 fold enrichment (6-mer frequency, TF over GST control); in the experiment with ELK4, 1.15 fold enrichment (6-mer frequency, TF over GST control). Further, the binding signal is 1.19 fold enrichment (6-mer frequency, TF over GST control) in the experiment with ETV2; 1.22 fold enrichment (6-mer frequency, TF over GST control) with ELF3; 1.24 fold enrichment (6-mer frequency, TF over GST control) with CRX; 1.12 fold enrichment (6-mer frequency, TF over GST control) with ETV1; 1.05 fold enrichment (6-mer frequency, TF over GST control) with ERF; 1.11 fold enrichment (6-mer frequency, TF over GST control) with ETV3L. The binding signal in the experiment with ETS2 was 1.11 fold enrichment (6-mer frequency, TF over GST control); in the experiment with SPDEF, 1.05 fold enrichment (6-mer frequency, TF over GST control); with ETV7, 1.08 fold enrichment (6-mer frequency, TF over GST control); with ELF5, 1.04 fold enrichment (6-mer frequency, TF over GST control); in the experiment with ETV3, 1.13 fold enrichment (6-mer frequency, TF over GST control); with ETV6, 1.08 fold enrichment (6-mer frequency, TF over GST control).

These data come from publication PMC7862700, “An all-to-all approach to the identification of sequence-specific readers for epigenetic DNA modifications on cytosine”.
